mHTT-CaM PPI inh – inhibitors of human mutant huntingtin-calmodulin interaction; AlphaScreen His-mHTT/GST-CaM binding, luminescence; inhibition, % at 15 µM; actives 3.6% (n = 190,000)
Pf apPOL block – Pf-apPOL DNA polymerase inhibition | actives 0.25% (n = 210,000) | inhibition, % at 10 µM | Recombinant Pf-apPOL, molecular beacon fluorescence, 1.5 h
Of the large screens only hits and unclear results are named; the others gave an inactive call. Shown are actives, neighbours in structure and some others; about 3.6% of the full set was active somewhere. Cut-off read from the data, not from the text of the source: active = inhibition above about 50%; inactive = the rest.

O=C(c1cccc(F)c1)N1CCCC2(C1)Nc1ccccc1NC2=NC1CCCC1 (stereo not given)	none
CCCC(=O)NC(c1ccccc1Cl)c1ccc2cccnc2c1O (stereo not given)	mHTT-CaM PPI inh 100.0
COc1ccccc1C(=O)N1CCC(Cc2ccc3c(c2)OCO3)CC1	none
NC(=O)c1c(N)sc2c1CCC2	none (no result: mHTT-CaM PPI inh)
Cc1ccc(N2CCN(C(=O)c3sc(Nc4ccc(F)cn4)nc3C)CC2)cc1	mHTT-CaM PPI inh 78.2
C[C@@]12CCC=C[C@H]1[C@H](c1ccc(C(F)(F)F)cc1)N(Cc1ccccc1)C2=O	mHTT-CaM PPI inh 82.8
COc1ccc(C2Nc3c(OC)cccc3C3C=CCC32)cc1[N+](=O)[O-] (stereo not given)	mHTT-CaM PPI inh 66.0
CCN(CC)CCCNC(=O)CC(C(=O)N1CCc2ccccc21)n1ccnc1 (stereo not given)	none
COc1ccc(N2C(=O)CSC2c2c(F)cccc2Cl)cc1Cl (stereo not given)	none
Cc1ccc(C(=O)N2CCCC(COc3cccc(C(=O)N4CCCC4)c3)C2)cc1C (stereo not given)	none
CC1C(=O)N(c2ccccc2Cl)CCN1C(=O)C1CCC1 (stereo not given)	none
c1ccc2ncc(-c3ccc4ccccc4n3)cc2c1	none
CC(Oc1ccc(Cl)cc1Cl)C(=O)Nc1ncccn1 (stereo not given)	none
COc1ccc(Cl)cc1NC(=O)C1CCN(c2nccc3sccc23)CC1	mHTT-CaM PPI inh 100
O=C1C2C3C=CC(O3)C2C(=O)N1c1ccccc1Br (stereo not given)	none
COc1ccccc1CC(=O)N1CCCn2nc(-c3cccc(C)c3)cc2C1	none
O=C(Nc1c2c(nn1-c1ccc(F)cc1)CSC2)c1ccc(Cl)c([N+](=O)[O-])c1	none
O=C(CSc1cn(Cc2ccc(F)cc2)c2ccccc12)N1CCOCC1	none
Cc1cc(C(=O)N2CCCCC2C(=O)NCc2ccc(F)cc2)no1 (stereo not given)	none
COc1ccc(OC)c2sc(N(CCCn3ccnc3)C(=O)Cc3ccccc3)nc12	mHTT-CaM PPI inh 68
N#CC1=C(S)NC(=O)C([n+]2ccccc2)C1c1ccc(F)c(Br)c1 (stereo not given)	none
Cc1nn(C)c2c(N3CCCC(C(=O)NC4CCCCC4)C3)nccc12 (stereo not given)	none
C=CCOc1ccccc1C(=O)NCCC1=CCCCC1	none
O=S(=O)(c1cccn2cnnc12)N(Cc1ccccc1F)c1ccc(F)c(F)c1	mHTT-CaM PPI inh 61
Cc1ccc(-n2cc(-c3ccc4c(c3)OCO4)[nH]c2=O)cc1Cl	mHTT-CaM PPI inh 86
CCN1CCN(c2ncc3c(n2)CCN(Cc2ccccc2F)C3)CC1	mHTT-CaM PPI inh 56
Cc1nc(Cn2cccc2C(=O)Nc2ccc(C)c(F)c2)no1	none
COc1cc(OC)c(OC)cc1C=C1Oc2c(ccc(O)c2CN(C)Cc2ccccc2)C1=O	none
CC(CCc1ccccc1)NC(=O)CN1CCN(C(=O)Nc2ccc(Cl)cc2)CC1=O (stereo not given)	none
N#Cc1ccc(-c2ccncc2)nc1SCc1ccncc1	none (no result: Pf apPOL block)
CNc1ccc([N+](=O)[O-])cc1-n1cc2c(c1-c1ccc(OC)cc1)c(=O)n(C)c(=O)n2C	none
O=C(c1cccc2c1OCCO2)N1CCN(c2ccc(Cl)cc2[N+](=O)[O-])CC1	none
O=[N+]([O-])c1cc(S(=O)(=O)Nc2ccc3oc4c(c3c2)CCCC4)ccc1Cl	mHTT-CaM PPI inh 75
CCCCC[C@@H](C)N1C[C@@H](COCc2ccccc2)Oc2cc(N3CCC[C@@H]3CO)ccc2S1(=O)=O	none
C[C@H]1[C@@H](c2ccccc2)Oc2c(Cl)cccc2S(=O)(=O)N1Cc1cccc(F)c1	none
COc1ccc(C2CC(c3ccccc3Cl)=NN2C(=O)CN(C)C(C)=O)cc1 (stereo not given)	mHTT-CaM PPI inh 95.7
CCCCC[C@H](C)N1C[C@H](COCc2ccccc2)Oc2cc(N3CCC[C@H]3C(N)=O)ccc2S1(=O)=O	none
NC(=O)c1c(N)sc2c1CCCCC2	mHTT-CaM PPI inh 64
Oc1oc(-c2ccccc2)nc1C=Nc1cc(C(F)(F)F)ccc1Cl	none
CCN(CC)CCn1c(-c2ccccc2)csc1=Nc1ccccc1	none
Fc1ccc(C2Nc3ccc(F)cc3C3C=CCC32)cc1 (stereo not given)	mHTT-CaM PPI inh 94
COc1ccc(CC(=O)N2CCCC2c2cc(C(C)C)no2)cc1OC (stereo not given)	none
O=C(NCCc1ccc(N2CCCC2)cc1)C(=O)Nc1ccc2c(c1)OCCO2	none
CCCCC(=O)NC(c1ccc2c(c1)OCO2)c1cc([N+](=O)[O-])c2cccnc2c1O (stereo not given)	mHTT-CaM PPI inh 99
O=C(c1n[nH]c2c1CCCC2)N1CCCC2(C1)Nc1ccccc1NC2=NC1CCCC1 (stereo not given)	mHTT-CaM PPI inh 92
O=[N+]([O-])c1ccc(N2CCNCC2)cc1NC1C2CC3CC(C2)CC1C3 (stereo not given)	mHTT-CaM PPI inh 82.2
Cc1ccc(C2Oc3ccccc3C3=C2C(c2ccc(F)cc2)n2ncnc2N3)cc1 (stereo not given)	none
O=C(Cn1cnc([N+](=O)[O-])n1)Nc1cc(Oc2cccnc2)cc([N+](=O)[O-])c1	none
Cn1cc(C(=O)Nc2ccc3c(c2)CCC3)c2ccccc2c1=O	mHTT-CaM PPI inh 50
COc1ccc(Cl)cc1C(=O)Nc1ccc(-c2nc3ccccc3[nH]2)cc1	mHTT-CaM PPI inh 90
CC(=O)N(CC(N)=O)C1(C(=O)Nc2ccc3c(c2)OCCO3)CCCC1	none
O=C(c1cccc(F)c1)N1CCCN(Cc2nc(-c3cccc(F)c3)no2)CC1	none
O=C(NC1CCCC1)c1cccc(-c2cnc(N3CCCC3)nc2)c1	none
COc1ccc(OC)c(C=C2SC(=S)N(C(C(=O)O)C(C)C)C2=O)c1 (stereo not given)	mHTT-CaM PPI inh 51
O=C(O)c1ccc([N+](=O)[O-])c2c1NCC1CC=CC21 (stereo not given)	none
CCN(C(=O)CN1C(=O)c2ccccc2C1=O)c1ccccc1	mHTT-CaM PPI inh 98.1
Cn1nc(C(=O)NCc2ccc(Cl)cc2)c2c1CCN(C(=O)c1c(F)cccc1F)C2	mHTT-CaM PPI inh 58
Cc1cc(C)c(C(=O)N2CCC(CC(=O)NC3CCCCCC3)CC2)[nH]1	none
O=C(CCCc1ccccc1)N1CCCn2nc(-c3ccc(Cl)cc3)cc2C1	mHTT-CaM PPI inh 88
Cc1cc(C)cc(C(=O)Nc2c3c(nn2-c2ccccc2C)CSC3)c1	none
Cc1c(C(=O)N(C)C)sc2c1c(=O)n(-c1ccc(Cl)cc1)c(=O)n2CC1OCCO1	none
N#CC1=C(N)Oc2n[nH]c(-c3ccc4c(c3)OCO4)c2C1c1ccc(F)cc1 (stereo not given)	none
CC1(C)OC2OC(C(=O)NCCC(=O)Nc3nccs3)C3OC(C)(C)OC3C2O1 (stereo not given)	none
Cc1cccc2sc(NC(=O)c3coc(NC(=O)c4cccs4)n3)nc12	mHTT-CaM PPI inh 99.2
COc1ccc(C2CC(O)(c3ccccc3)Oc3cc(OC)cc(OC)c32)cc1 (stereo not given)	mHTT-CaM PPI inh 92
CCC(C(=O)Nc1cc(Cl)ccc1C)c1ccccc1 (stereo not given)	none
Cc1nccn1CCNC(=O)C(=O)Nc1ccc2c(c1)N(C(=O)C(C)C)CCC2	none
Cc1ccc(CCNC(=O)CN(C)S(=O)(=O)c2ccc3[nH]c4c(c3c2)CCCC4)cc1	mHTT-CaM PPI inh 59.2
Cc1c(Cl)cccc1S(=O)(=O)NCCC1CCN(C(=O)c2ccc(F)cc2)CC1	mHTT-CaM PPI inh 51.3
O=c1[nH]c2ccc(S(=O)(=O)NCc3ccc4c(c3)OCO4)cc2[nH]c1=O	none
NCCc1c(-c2cccs2)[nH]c2ccccc12	mHTT-CaM PPI inh 88
COc1ccc(-c2[nH]ncc2Oc2ccc(F)cc2)c(O)c1	none
COc1cc(/C=C2/C(=O)N(c3ccccc3)N=C2C)ccc1OCc1ccccc1	none

High-throughput results (PubChem)
